CHX counter = Cycloheximide Counterscreen for Small Molecule Inhibitors of Shiga Toxin. cell reporter, cycloheximide protein synthesis inhibition counterscreen. max response, %. 300,000 compounds, 12% hits. AID 2314, 2010; in the data active = max response mostly above about 13%, no sharp cut-off; inactive = mostly below about 14%; also: read at 38.3 µM for the half of the compounds with a filed dose; 0% is about no effect
Shiga toxin inh = A qHTS for Small Molecule Inhibitors of Shiga Toxin; Vero cells, Shiga toxin protein synthesis inhibition reporter; 290,000 compounds, 9.2% hits; inhibition, % at 38.7 µM; in the data active = inhibition mostly above about 28%, no sharp cut-off; inactive = mostly below about 43%; also: 0% is about no effect
Pf growth 48h = Primary qHTS for delayed death inhibitors of the malarial parasite plastid, 48 hour incubation. P. falciparum luciferase growth in erythrocytes, 48 h. 310,000 compounds, 5.9% hits. Potency, µM (doses to about 28.7 µM), for inactives: at the top dose activity change, negative = inhibition, actives largely listed as inhibitors. AID 504832, 2011; also: potency is read from the fitted curve at half-maximal effect; % is scaled to controls: 0 for no effect and ±100 for the full control effect
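First compound was added to culture medium, then infected red cells at 0.1% parasitemia and 2% hematocrit (final). After incubation at 37 C under 5% CO2, luciferase detection reagent was dispensed and light output recorded.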
NS1 function inh = qHTS Assay for Inhibitors of Influenza NS1 Protein Function; 270,000 compounds, 0.4% hits; Potency, µM (series often up to 46.1 µM), for inactives: top-dose activity, positive = more growth; AID 2326, 2010; calls by dose curve; also: potency is read from the fitted curve at half-maximal effect; actives are rising curves; nearly all actives have a fitted effect of over 50% in size
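Growth recovery, yeast-based: influenza A NS1 expressed in S. cerevisiae causes slow growth, and suppressors are detected by OD600. The parent strain without NS1 is used as positive control.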
Pf growth 96h = Primary qHTS for delayed death inhibitors of the malarial parasite plastid, 96 hour incubation. Potency, µM (doses to about 28.7 µM), inactives show top-dose activity change, negative = inhibition, most hits filed as inhibitors. 320,000 compounds, 6.9% hits. P. falciparum luciferase reporter growth, 96 h; also: potency is read from the fitted curve at half-maximal effect; % is scaled to controls: 0 for no effect and ±100 for the full control effect
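Two parasite generations (96 h, 37 C, 5% CO2) of compound exposure in infected erythrocytes (0.05% parasitemia, 2% hematocrit). Luciferase-reporter P. falciparum; decreased luminescence indicates inhibited growth, aimed at apicoplast-acting delayed death.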
An asterisk follows results filed as active; ? = inconclusive; · = no result shown; + = active, no number; [ ] = remark or other dose. Only some compounds are listed: those with a hit (about 21% of all), similar ones and a draw of the others. Unless noted, calls follow the shape of the dose curve; as a rule, active = well fitted inhibition curve with a large enough effect; inconclusive = small, poorly fitted or top-dose-only effect, or another doubt; inactive = no such curve, though single readings can be large or run the other way.

SMILES	CHX counter	Shiga toxin inh	Pf growth 48h	NS1 function inh	Pf growth 96h
Cc1cnc(NC(=O)c2ccc(OCC3CCCO3)cc2)s1 (configuration not stated)	8	62	114%	-4%	263%
COc1cccc(OCC(O)CNC2CCCC2)c1 (configuration not stated)	0	5	2%	7%	?
N#Cc1ccc(CSc2nnc3[nH]c(=O)cc(N)n23)cc1	8	21	4.1µM*	·	-38%
COc1ccc(C)cc1NC(=O)CNc1ccccc1CN(C)C1CCCCC1	-1	-10	15µM*	·	4.7µM*
COC(=O)c1sc(NC(=S)NC(=O)c2ccccc2Cl)nc1C	40*	65*	106%	14%	10%
CC(=O)COc1cccc2ccc(/C=C/c3ccc(Br)s3)nc12	20	36*	-31%	-55%	?
Cc1nn(C)cc1/C=N\NC(=O)Cc1ccc([N+](=O)[O-])cc1	1	38	15%	13%	4%
COc1ccc2oc(C(=O)OCC(=O)/C(C#N)=C(\C)N)c(C)c2c1	13	35	16%	-3%	16%
Cn1c(-c2cc(Cl)ccc2O)nc2c1c(=O)[nH]c(=O)n2Cc1ccccc1	9	2	?	·	10µM*
Cc1ccc(-n2c(SCC(=O)Nc3cc(S(=O)(=O)N4CCOCC4)ccc3Cl)nc3ccccc3c2=O)cc1	4	-21	10µM*	?	2.9µM*
CCOCCCNC(=O)c1ccc2c(c1)ncn2-c1ccccc1OC	-1	-3	?	1%	10%
C=CC(COCc1ccccc1)N(C(=O)OC(C)(C)C)S(=O)(=O)c1ccccc1Br (configuration not stated)	5	-2	?	1%	?
C/C(=N\NC(=O)c1ccn(C)n1)c1ccc(NC(=O)C2CCCC2)cc1	31*	79*	27%	6%	12%
O=c1c2ccccc2c(C=NCc2ccccn2)c(O)n1-c1ccccc1Cl	-5	11	?	·	?
CCn1c(SCC(=O)c2ccc(O)c(O)c2)nnc1-c1ccccc1OC	-2	8	?	11%	·
COc1ccc(CSC2=CS(=O)(=O)c3ccccc3N2)cc1	11	27	-31%[5.75 µM]	1%	-14%
COc1ccc(N2C(=O)c3ccc(C(=O)Nc4ccccc4OC)cc3C2=O)cc1	-2	-8	3%	9%	-12%
Cc1c(C(=O)N2CCCC(C(F)(F)F)C2)oc2ccccc12 (configuration not stated)	·	·	-26%	·	-68%
COc1ccc(OCCN(C)Cc2c(O)ccc3ccccc23)cc1	18*	37	4%	10%	39%
O=C1C=C(O)CC(c2cccs2)C1 (configuration not stated)	1	-13	-13%	22%	?
CC(C)Sc1nnc(Nc2ccccc2)s1	37*	143*	70%	-50%	?
COc1ccc(CNc2ccc([N+](=O)[O-])cn2)cc1	28*	59*	144%	1%	-25%
CCc1nnc(NC(=O)C2CCCO2)s1 (configuration not stated)	17*	27	45%	2%	-4%
COc1ccc(S(=O)(=O)N2CCOC2CNC(=O)C(=O)NCCc2ccc(OC)c(OC)c2)cc1C (configuration not stated)	-1	-9	-25%	0%	?
CCOc1ccc(N(CC(=O)Nc2ccccc2C(=O)N2CCCC2)S(C)(=O)=O)cc1	-5	-11	-8%	10%	21%
SMILES	CHX counter	Shiga toxin inh	Pf growth 48h	NS1 function inh	Pf growth 96h
Cc1ccc(C(=O)Nc2nnc(C3CCCCC3)s2)o1	21*	90*	262%	-90%	·
O=C(NCCc1ccccc1)c1cc(-c2ccco2)on1	45*	104*	496%	-12%	45%
CN1CCN(C(=O)c2ccc(COc3ccc(C(C)(C)C)cc3)o2)CC1	49*	65*	2%	-1%	-2%
COc1ccc(C(=O)Nc2cc(C)on2)c(OC)c1	38*	41*	122%	-30%	85%
CC1(C)CC(=O)C=C(/C=C/c2ccccc2)C1	·	·	?	·	2.1µM*
CCc1c(C)nc(Nc2nc(C)c3cc(OC)ccc3n2)[nH]c1=O	8	-16	?	-15%	-19%[5.75 µM]
O=C(Nc1cccc(-c2csc(-c3ccccc3)n2)c1)c1cccs1	7	19	·	-1%	0.33µM*
Cc1ccc(CN=c2c([N+](=O)[O-])nn(-c3ccc(Cl)cc3)n2O)cc1	44*	33	75%	9%	3.3µM*
COc1ccc([N+](=O)[O-])cc1NC(=O)COC(=O)c1ccccn1	19	14	35%	·	40%
COc1cccc(/C=C/C(=O)OCC(=O)Nc2cccc(S(=O)(=O)N3CCCCC3)c2)c1OC	13	61*	14%	12%	16%
NC(=O)c1c(NC(=O)c2ccccc2)sc2c1CCc1ccccc1-2	21*	33	·	-2%	109%
Nc1nn(-c2ccccc2)c(N)c1N=Nc1ccccc1F	50*	+	320%	-39%	471%
CC(C)(C)c1ccc(C(=O)c2cn[nH]c2-c2ccccc2O)cc1	42*	58*	-29%	-4%	?
Cc1cc(C)c2sc(NC(=O)c3ccc([N+](=O)[O-])o3)nc2c1	1	4	?	-31%	?
CCOC(=O)Cn1c(C)c(Br)c(=O)c2cccc(C)c21	6	-6	-14%	-104%	18%
O=C(NCCCc1ccccc1)[C@@H]1Cc2ccccc2CN1	-1	-6	7%	-2%	10%
CN(C)c1ccc(CN(C(=O)c2ccco2)C2CCS(=O)(=O)C2)cc1 (configuration not stated)	-3	8	56%	3%	5.2µM*
O=[N+]([O-])c1cccc(Cl)c1CSc1ccccn1	-3	1	-1%	-5%	28%[5.75 µM]
CN(C)S(=O)(=O)c1ccc2c(c1)/C(=C/c1cc3c([nH]1)CCCC3)C(=O)N2	·	·	2.1µM*	-8%	1.3µM*
COc1ccc(-c2csc(NCc3ccco3)n2)cc1C	24*	114*	-16%	?	·
COC(=O)c1ccc(COc2ccccc2/C=N/NC(=O)c2cccnc2)cc1	28*	25	19%	·	36%
O=C(Nc1nc(-c2cccnc2)cs1)c1ccccc1Cl	-2	18	?	1%	5%
O=C(NNS(=O)(=O)c1ccc(F)cc1)c1cc(Cl)ccc1O	1	-7	0%	9%	?
CCCc1n[nH]c2c1C(=O)CC(C)(C)C2	-4	7	-3%	-14%	0%
O=C(CNS(=O)(=O)c1cccs1)NCc1ccccc1	13	-17	?	·	0%
Cc1ccc(-c2cc(C(=O)NC3CCCCC3)no2)cc1	20*	17	70%	-62%	46%
